cardiac RTF act: cardiac RTF calcium sensitization; P19429+P45379; IANBD-labeled TnC RTF fluorescence at EC20 calcium; 0% EC20 calcium, 100% full calcium; activation, % at 7.2 µM; hit rate 0.24% among 340,000; AID 493008;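 active = activation above the mean over all tested compounds plus 3 SD, cut at about 30% in these data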;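 also: rise in fluorescence read as greater calcium sensitivity of cardiac thin filaments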
C-LANA FP: blocks KSHV LANA C-terminal domain binding to DNA | MBP-C-LANA/FAM-LBS DNA binding, fluorescence polarization | inhibition, % at 9 µM | hit rate 0.078% among 340,000;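 active = highest replicate inhibition at or above 60% at 9 µM, even if other replicates fall short; inactive = all replicates below 60% inhibition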;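 also: 0% = neutral control wells and 100% = 4 µM acridine orange control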
Keap1-Nrf2 PPI: Keap1-Nrf2 (human) interaction inhibition. Q14145. Keap1 Kelch-Nrf2 peptide fluorescence polarization, 1536-well. inhibition, % at 9.4 µM. hit rate 0.15% among 340,000; in the data active = inhibition above about 12%;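 also: human Keap1 Kelch domain with fluorescein labeled Nrf2 9mer peptide probe; 0% = neutral control wells and 100% = peptide positive control; higher means more block of Keap1 binding to Nrf2 peptide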
Target sequence (Q14145 whole entry, looked up, the tested form may be a part): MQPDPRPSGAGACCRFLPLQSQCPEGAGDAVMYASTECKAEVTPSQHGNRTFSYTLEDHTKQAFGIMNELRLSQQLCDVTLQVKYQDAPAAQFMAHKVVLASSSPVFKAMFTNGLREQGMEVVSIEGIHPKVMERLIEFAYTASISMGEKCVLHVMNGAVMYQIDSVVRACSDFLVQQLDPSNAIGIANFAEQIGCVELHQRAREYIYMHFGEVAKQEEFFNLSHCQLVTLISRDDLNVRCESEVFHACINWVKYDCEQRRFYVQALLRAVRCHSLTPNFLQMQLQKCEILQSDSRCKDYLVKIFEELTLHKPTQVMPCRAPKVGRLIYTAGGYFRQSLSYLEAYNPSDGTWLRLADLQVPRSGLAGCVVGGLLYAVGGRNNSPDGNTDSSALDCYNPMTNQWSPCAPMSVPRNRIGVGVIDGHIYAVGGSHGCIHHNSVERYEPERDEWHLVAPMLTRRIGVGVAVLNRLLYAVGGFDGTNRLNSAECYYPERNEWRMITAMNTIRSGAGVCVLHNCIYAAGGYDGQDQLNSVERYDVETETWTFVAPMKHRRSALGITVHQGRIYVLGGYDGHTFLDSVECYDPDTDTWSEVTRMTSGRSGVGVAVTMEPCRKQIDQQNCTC
Cardiac RTF inh: cardiac RTF calcium desensitization | inhibition, % at 7.15 µM | AID 493244 | hit rate 0.12% among 340,000 | IANBD-labeled cardiac RTF, Ca2+ fluorescence;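 active = inhibition above the mean inhibition of all tested compounds plus 3 SD, cut at about 17% in these data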;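 also: assay run at fixed EC70 calcium of 1.6 mM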
RTF inh confirm: cardiac RTF calcium sensitivity inhibition, confirmation; shares compounds with Cardiac RTF inh; reconstituted cardiac thin filaments, calcium sensitivity fluorescence; inhibition, % at 7.15 µM; hit rate 8% among 360; in the data active = inhibition above about 18%
Keap1 TSA: binders of human Keap1 Kelch domain; max delta Tm, degrees C; Keap1 Kelch thermal shift, delta Tm; stronger effect = higher value; AID 651823; shares compounds with Keap1-Nrf2 PPI; hit rate 8% among 400; in the data active = max delta Tm above about 0.48 degrees C
The depositor's hits bear a star; ! = repeats disagree. Rows were chosen to be rich in hits. Some 0.5% of all compounds tested hit in one or more screens of this group.

SMILES | cardiac RTF act | C-LANA FP | Keap1-Nrf2 PPI | Cardiac RTF inh | others
OCCOCCO | 4 | 1 | -1 | -4
COc1ccccc1CCNCc1ccc(OC)c(OC)c1OC | 2 | 1 | 0 | 3
O=c1c2ccccc2nc(CNc2ccccc2)n1-c1ccccc1 | 0 | 0 | 0 | -1
CN1CCCN(C(=O)COc2ccccc2Br)CC1 | -4 | 0 | 5 | -5
CCC(CO)NC(=O)C1C=C2c3cccc4[nH]cc(c34)CC2N(C)C1 (configuration not stated) | 16 | 3 | -4 | -29
Cc1ccsc1/C=C1\C(=O)NC(=S)N(C)C1=O | 1 | 1 | -4 | -7
O=C1NC(=O)C(=Cc2ccc(Sc3ccccc3)o2)C(=O)N1 | -4 | 3 | 1 | 3
Cc1cc2ccccc2c(=O)n1CC(=O)NCC(=O)N1CCC2(CC1)OCCO2 | 2 | 0 | -1 | -9
CC(C)(C)c1o[nH]c(=O)c1CC(N)C(=O)O (configuration not stated) | 2 | -2 | 1 | 21* | RTF inh confirm=-5
O=C1NC(=O)N(c2ccc3c(c2)OCO3)C(=O)/C1=C/c1ccc(N2CCCC2)o1 | 58* | -24 | -117 | -56
Cc1ccc(N2C(=O)NC(=O)/C(=C\c3ccoc3)C2=O)cc1 | 16 | -6 | -47 | -40
Cc1ccc(C)c(Cn2c(C(=O)O)c(C=O)c3ccccc32)c1 | 86* | -24 | -110 | -109
C#C[C@]1(O)CC[C@H]2[C@@H]3CCC4=Cc5nc6nc7ccccc7n6cc5C[C@]4(C)[C@H]3CC[C@@]21C | 38* | 4 | -7 | -37
CCOc1ccc(N2C(=O)NC(=O)/C(=C\c3ccc(N4CCCCC4)o3)C2=O)cc1 | 112* | -6 | -17 | -70
CN1C(=O)/C(=C\c2ccc(N3CCCCC3)o2)C(=O)NC1=S | 55* | 0 | -5 | -41
CC[C@H](C)/C=C(C)/C=C/C1=CC2=C(Cl)C(=O)[C@@](C)(OC(C)=O)C(=O)C2=CO1 | -47 | 28 | -9 | 42*
Oc1ccc2c3c1O[C@H]1c4[nH]c5ccccc5c4C[C@@]4(O)[C@@H](C2)N(CC2CC2)CC[C@]314 | 5 | -1 | -4 | 13
CC1(C)OC(c2ccccc2)=C/C(=C/C=C2C(=O)NC(=O)NC2=O)O1 | 110* | -20 | -54 | -178
CCN(CC)c1ccc(N=Cc2c(O)n(Cc3ccco3)c(=O)[nH]c2=O)cc1 | 79* | 20 | -6 | -51
C=CC[N+]1(C)CC[C@]23c4c5ccc(O)c4O[C@H]2C(=O)CC[C@@]3(O)[C@H]1C5 (some centres not stated) | 4 | -2 | 2 | 3
COC(=O)C1=C(c2ccc(C(C)=O)cc2)C[C@@H]2CC[C@H]1N2C(=O)NCCCOC(C)C | 1 | 2 | -7 | 10
CCN(CC)c1ccc(/C=N/c2sc3c(c2C#N)C2CCN3CC2)c(O)c1 | 146* | 0 | -12 | -175
CC(C)C[C@H]1C(=O)N2CCC[C@H]2[C@]2(O)O[C@](NC(=O)[C@@H]3C=C4c5cccc6[nH]cc(c56)C[C@H]4N(C)C3)(C(C)C)C(=O)N12 | 67* | 67* | 34* | -90
CCN1C(=O)C(=Cc2ccc(N3CCOCC3)o2)C(=O)N(CC)C1=S | 33* | -3 | -10 | -32
CCC(C)/C=C(C)/C=C/C1=CC2=C(Cl)C(=O)C(C)(OC(C)=O)C(=O)C2=CO1 (configuration not stated) | -1 | 6 | 1 | 3
SMILES | cardiac RTF act | C-LANA FP | Keap1-Nrf2 PPI | Cardiac RTF inh | others
CC1(O)CCN2C(=O)CCc3cccc1c32 (configuration not stated) | 4 | 26 | 44* | -16 | Keap1 TSA=-0.09
CN1C(=O)/C(=C\c2ccc(N3CCCCCC3)cc2)C(=O)NC1=S | 0 | 2 | 3 | -5
CC1c2ccccc2-n2nncc2CN1C (configuration not stated) | 0 | 2 | -2 | -10
C[N+]12CCC(CC1)C(=C(c1ccccc1)c1ccccc1)C2 | 0 | 0 | -1 | 19* | RTF inh confirm=-2
CN1CCN(c2ccc(/C=C3\C(=O)NC(=S)N(c4cccc(Br)c4)C3=O)o2)CC1 | 97* | -35 | -109 | -80
CN(C)C1C(=O)C(C(N)=O)=C(O)C2(O)C(=O)C3=C(O)c4c(O)cccc4C(C)(O)C3C(O)C12 (configuration not stated) | -8 | 58 | -1 | 30* | RTF inh confirm=-4
O=C1NC(=S)N(c2ccc(F)cc2)C(=O)/C1=C\c1ccoc1 | -23 | 88* | -19 | 27*
CCOP(=O)(NC(C)C)Oc1ccc(SC)c(C)c1 (configuration not stated) | 0 | 1 | 3 | 1
Oc1ccc2c3c1O[C@H]1c4oc5ccccc5c4C[C@@]4(O)[C@@H](C2)N(CC2CC2)CC[C@]314 | -1 | 0 | -6 | 27* | RTF inh confirm=5
Cc1cccc(CN(C)C)c1OC(=O)N(C)C | 1 | 2 | -2 | 34* | RTF inh confirm=1
CN1C(=O)/C(=C/C=C/c2ccco2)C(=O)NC1=S | 5 | 60* | -26 | -21
CC1([N+](=O)[O-])COP(=O)(Nc2cccc(Br)c2)OC1 (configuration not stated) | 10 | 2 | 0 | -10
CC12CC3CC(C)(C1)CC(N)(C3)C2 | 0 | -2 | 0 | 17*! | RTF inh confirm=-2
CCOc1ccc(N2C(=O)/C(=C/c3ccc(C)o3)C(=O)NC2=S)cc1 | 6 | -3 | -9 | -1
Cc1nc2ccccc2c(=O)n1-c1cc(F)ccc1F | 0 | -1 | 1 | 28* | RTF inh confirm=-3
O=P(Oc1ccc(-c2ccccc2)cc1)(N1CC1)N1CC1 | -2 | 2 | -2 | -5
COC(=O)C1=C(c2cccc(C#N)c2)C[C@@H]2CC[C@H]1N2C(=O)NCCOc1ccccc1Cl | 1 | 3 | 0 | -6
COc1ccc(/C=C2\C(=O)NC(=S)N(C)C2=O)cc1C | -12 | 16 | 47* | 8
Cc1nc2ccccc2c(=O)n1-c1ccc(F)cc1F | -6 | -1 | -1 | -6
COc1ccc(CCNCc2c(OC)ccc3ccccc23)cc1 | 1 | 1 | 1 | -7
CN1C(=O)/C(=C/c2ccc(N3CCCCCC3)o2)C(=O)NC1=S | 86* | -3 | -12 | -37
COC(=O)C1=C(c2ccc(OCc3ccccc3)cc2)C[C@@H]2CC[C@H]1N2C(=O)NCc1cccc(OC)c1 | 10 | 1 | -7 | 7
NC(=O)c1ccc(N=Cc2c(O)n(Cc3ccco3)c(=O)[nH]c2=O)cc1 | -2 | -1 | 3 | 4
CC/C(=N\NC(=S)Nc1ccccc1)c1c(O)[nH]c(=O)[nH]c1=O | -1 | 1 | -4 | -1
O=C1NC(=O)C(=Cc2cn(CCOc3ccc4c(c3)OCO4)c3ccccc23)C(=O)N1 | 159* | 11 | -3 | -25
C=CCN1C(=O)/C(=C\c2ccc(N3CCOCC3)o2)C(=O)NC1=S | 49* | -30 | -109 | -41
